# ChEMBL document CHEMBL1157539, “Thousands of chemical starting points for antimalarial lead identification” (Nature, 2010)
# Experiments:
# Type in all cases: functional
# [1] = tested on: Plasmodium falciparum; assay: GSK_TCMDC: Inhibition of Plasmodium falciparum 3D7 in whole red blood cells, using parasite LDH activity as an index of growth. Test compounds present at 2uM
# [2] = tested on: Plasmodium falciparum; assay: GSK_TCMDC: Inhibition of Plasmodium falciparum Dd2 in whole red blood cells, using parasite LDH activity as an index of growth. Test compounds present at 2uM
# [3] = tested on: HepG2; assay: GSK_TCMDC: Percent inhibition of human HepG2 cell line. Test compounds present at 10uM.
compound,measurement,setting,value
O=C(Nc1ccccc1)N(Cc1cccc(-c2cccc(CNCCc3ccccc3)c2)c1)C1CCN(Cc2ccccc2)CC1.O=C(O)C(F)(F)F,Inhibition,[1],100%
same,Inhibition,[2],87%
same,Inhibition,[3],100%
COc1ccc(CN2CCN(CC(=O)Nc3cc(Cl)ccc3-n3cncn3)CC2)cc1F,Inhibition,[1],93%
same,Inhibition,[3],0%
CC(C)Cc1cn(-c2nc(C(=N)N)cs2)c2cc(Cl)ccc12,Inhibition,[1],100%
same,Inhibition,[2],98%
same,Inhibition,[3],98%
CCCCCCN1CCC(NCc2cccc(-n3ccnc3)c2)CC1.O=C(O)C(F)(F)F,Inhibition,[1],100%
same,Inhibition,[2],100%
same,Inhibition,[3],3%
COc1cccc(Nc2c(C(N)=O)cnc3ccc(-c4ccc([S+](C)[O-])cc4)cc23)c1.O=C(O)C(F)(F)F (stereo not drawn),Inhibition,[1],96%
same,Inhibition,[2],100%
same,Inhibition,[3],0%
COc1ccc2nccc(N3CCC(SCCNS(=O)(=O)c4ccc5c(c4)OCCO5)C3)c2n1.Cl (stereo not drawn),Inhibition,[1],94%
same,Inhibition,[2],87%
same,Inhibition,[3],36%
OC[C@H](Nc1nc(C(Oc2ccccc2)c2ccccc2)nc2[nH]ncc12)c1ccccc1 (stereo partly drawn),Inhibition,[1],98%
same,Inhibition,[2],45%
same,Inhibition,[3],0%
CC(C)CCN1CCCN(Cc2cccc(C(=O)Nc3ccc(C(C)(C)C)cc3)c2)CC1.O=C(O)C(F)(F)F,Inhibition,[1],85%
same,Inhibition,[2],1%
same,Inhibition,[3],33%
